# From PubChem
# Shown is part of a subset that was picked to be rich in hits.
# MARV entry inh: qHTS for inhibitors of binding or entry into cells for Marburg Virus; 300,000 compounds, 1.8% hits; Marburg virus pseudotyped entry inhibition, cell reporter; Potency, µM (series often up to 37.8 µM), without a hit: at the top dose activity change, negative = inhibition, most hits filed as inhibitors; AID 540276, 2011; calls by dose curve; tested in HEK293 cells; also: potency is read from the fitted curve at half-maximal effect; % is scaled to controls: 0 for no effect and ±100 for the full control effect
# Vaccinia Venus: qHTS for Stage-Specific Inhibitors of Vaccinia Orthopoxvirus: Venus Reporter Primary qHTS; Vaccinia virus Venus reporter expression, fluorescence; Potency, µM (titrated, usually from 36.5 µM), for the others: at the highest dose activity change, negative = inhibition, usual class: inhibitors; 330,000 compounds, 0.46% hits; AID 720580, 2013; calls by dose curve; tested in A549 cells; also: potency is read from the fitted curve at half-maximal effect; % is scaled to controls: 0 for no effect and ±100 for the full control effect; nearly all actives have a fitted effect of over 30% in size
# Vaccinia mCherry: qHTS for Stage-Specific Inhibitors of Vaccinia Orthopoxvirus: mCherry Reporter Primary qHTS. Vaccinia virus mCherry reporter infection, fluorescence. Potency, µM (top dose mostly 36.5 µM), without a hit: at the top dose activity change, negative = inhibition, usual class: inhibitors. 310,000 compounds, 0.63% hits; calls by dose curve; tested in A549 cells; also: potency is read from the fitted curve at half-maximal effect; % is scaled to controls: 0 for no effect and ±100 for the full control effect; nearly all actives have a fitted effect of over 35% in size
# Lassa entry inh: qHTS for Inhibitors of binding or entry into cells for Lassa Virus. 300,000 compounds, 1.2% hits. Lassa virus pseudotype entry inhibition, cell reporter. Potency, µM (doses to about 37.9 µM), for inactives: at the highest dose activity change, negative = inhibition, hits mostly inhibitors; calls by dose curve; tested in HEK293 cells; also: potency is read from the fitted curve at half-maximal effect; % is scaled to controls: 0 for no effect and ±100 for the full control effect; nearly all actives have a fitted effect of over 50% in size
# CHX counter: Cycloheximide Counterscreen for Small Molecule Inhibitors of Shiga Toxin; cell reporter, cycloheximide protein synthesis inhibition counterscreen; 300,000 compounds, 12% hits; max response, %; AID 2314, 2010; in the data active = max response mostly above about 13%, no sharp cut-off; inactive = mostly below about 14%; also: read at 38.3 µM for the half of the compounds with a filed dose; 0% is about no effect
# Shiga inhibitor: A qHTS for Small Molecule Inhibitors of Shiga Toxin; AID 2315, 2010; inhibition, % at 38.7 µM; Vero cells, Shiga toxin protein synthesis inhibition reporter; 290,000 compounds, 9.2% hits; in the data active = inhibition mostly above about 28%, no sharp cut-off; inactive = mostly below about 43%; also: 0% is about no effect
# * = called active by the depositor; i = inactive; ? = inconclusive; · = no result given; + = active, no number; [ ] = another dose, or the depositor's remark.
SMILES,MARV entry inh,Vaccinia Venus,Vaccinia mCherry,Lassa entry inh,CHX counter,Shiga inhibitor
COc1cc(NC(=O)/C=C/c2ccccc2)c(C(=O)O)cc1OC,·,6%,1%,·,0,10
CC(=O)c1c(C)[nH]c(C(=O)Nc2ccc(Cl)cc2F)c1C,?,6%,0%,?,32*,116*
CNC(=S)N1CCN(c2ccc(OC)cc2)CC1,15%,-6%,-1%,11%,0,15
CN(Cc1c(F)cccc1Cl)C(=O)CCc1c[nH]c2ccccc12,-6%[46.1 µM],-13%,?,6%[46.1 µM],7,11
COc1ccc2[nH]c(C(=O)Nc3ccc4c(c3)OCO4)cc2c1,·,·,·,·,53*,100*
COc1ccc(C(=O)Nc2cccc(C(=O)N3CCCCC3)c2)cc1,27%,-20%,-6%,-3%,13,33
Cc1cc(C)c2c(c1)SC1=NC(c3ccccc3)(C(F)(F)F)NC(=O)N12 (centres undefined),15%,·,·,?,24*,36
CCOc1cc(/C=N\NC(=O)c2ccc(NC(=O)CC)cc2)ccc1OC(=O)c1ccccc1,?,·,·,23µM*,1,4
COC(c1ccccc1)c1nnc(CCC(=O)N2CCCCCCC2)o1 (centres undefined),?,-9%,-25%,10%[46.1 µM],11*,33
O=C(/C=C/c1ccccc1)Nc1ccc(Br)cn1,·,·,·,·,31*,+
Cn1c(=NC(=O)c2ccccc2[N+](=O)[O-])sc2cc(S(C)(=O)=O)ccc21,?,-12%,-16%,14%,64*,50*
O=C(COC(=O)/C=C/c1ccccc1[N+](=O)[O-])Nc1ccc(S(=O)(=O)N2CCOCC2)cc1,-5%,-12%,i,28%,·,·
Cc1ccc(NC(=O)c2cc(S(=O)(=O)N3CCOCC3)ccc2F)c(C)c1,-5%,·,·,-1%,23*,32
COc1cc2ccc(=O)oc2c(O)c1OCC=C(C)C,11%,-17%,-9%,22%,11,85*
Cc1ccc(Sc2ccc(N3CCC(C(=O)Nc4cc(C)cc(C)c4)CC3)nn2)cc1,-8%[46.1 µM],-4%,-9%,17%[46.1 µM],·,·
CC1=CC(c2ccccc2)=Nc2ccc(C)cc2N1,?,-12%,i,?,57*,43*
CC[C@@]1(C(=O)OC)N[C@H](CN(C)C(=O)Nc2ccc(C(F)(F)F)cc2)[C@@H]2C(=O)N(Cc3ccccc3)C(=O)[C@@H]21,·,-5%,-4%,·,·,·
COc1cc2c(cc1OC)[C@@H]1O[C@](CCCCN3C(=O)c4ccccc4C3=O)(C2)Oc2cc(C)n(Cc3ccccc3)c(=O)c21,-3%[14.2 µM],·,·,·,·,·
O=C(c1cc(-c2ccc(Cl)cc2)on1)N1CCCC1,?,-7%,-24%,?,37*,90*
CCc1ccc(NC(=O)C2CCCN2S(=O)(=O)c2ccc3c(c2)n(C)c(=O)c(=O)n3C)cc1 (centres undefined),-17%[46.1 µM],0%,-9%,6%[46.1 µM],1,3
CCOc1ccc(NC(=O)Nc2cc(OCC(F)(F)F)cc(OCC(F)(F)F)c2)cc1,?,-23%,i,?,7,7
c1csc(-c2nnc(-c3ccc(N4CCOCC4)cc3)o2)c1,?,·,·,?,47*,63*
COc1ccc(NC(=O)Cc2nnc(SCC(=O)NC3CCCCC3C)n2C)cc1 (centres undefined),10%[46.1 µM],0%,i,12%[46.1 µM],-6,2
Cc1ccc(-c2nc(S(=O)(=O)c3ccc(C)cc3)c(N3CCCCC3)o2)cc1,·,-4%,-13%,?,·,·
COC(=O)c1ccc(OC(=O)CCS(=O)(=O)c2ccc(C)cc2)cc1,21%,-5%,-14%,9%,·,·
SMILES,MARV entry inh,Vaccinia Venus,Vaccinia mCherry,Lassa entry inh,CHX counter,Shiga inhibitor
COc1ccc(CCNC(=O)CSCc2c(F)cccc2Cl)cc1OC,?,-19%,i,?,1,-1
C/C(=N\NC(=O)c1n[nH]c2c1CCC2)c1ccco1,?,0%,i,?,26*,27
Clc1ccc2c(c1)C(C1=NCCN1)c1ccccc1CS2 (centres undefined),1.3µM*,-29%,-18%,?,-5,-5
CCOC(=O)c1c(C)[nH]c(C)c1S(=O)(=O)NCC(=O)NCc1cccc(Br)c1,·,-16%,-23%,5%[46.1 µM],·,·
CCOC(=O)c1ccc(NC(=O)CNC(=O)C2CCCCC2)cc1,7%,-20%,-28%,7%,-4,-11
COc1ccc(CC(C#N)(CO)c2nc3ccccc3[nH]2)cc1 (centres undefined),?,-29%,?,-5%,8,13
Cc1ccc(NC(=O)COc2ccc3oc4c(c3c2)CCCC4)cc1C,9%[46.1 µM],-6%,-9%,1%[46.1 µM],·,·
Cn1ccnc1SCC(=O)Nc1nc2ccccc2s1,·,-2%,-12%,·,34*,72*
S=C1NC2(CCCC2)N=C1c1ccccc1,·,·,·,·,21*,39
CC(=O)c1ccc(NC(=O)c2cccs2)cc1,-16%,-16%,-22%,-12%,54*,125*
O=[N+]([O-])c1cccc(NC(=S)N2CCc3ccccc32)c1,·,·,·,·,32*,58*
COc1cccc(C(=O)OCc2ccccc2C#N)c1O,?,-15%,-14%,11%,21*,36
C=CCN1C(=O)C2(CC(C)=C[C@@H](C)O2)c2c(Br)cccc21 (some centres undefined),26%[14.2 µM],·,·,·,·,·
CCN(CC)CCNC(=O)C12CC3CC(CC(C3)C1)C2,19%,-6%,-19%,-1%,-3,-26
CN(Cc1ccccc1)C(=O)c1csc([C@@H]2O[C@H](CO)[C@@H](O)[C@H]2O)n1,·,0%,i,·,·,·
Cc1ccc(N=Nc2c(O)ccc3n[nH]nc23)cc1,·,-21%,-28%,·,42*,103*
Cc1cccc(-c2noc(CN(C(=O)c3ccc4c(c3)OCO4)C(C)C)n2)c1,?,-20%,-23%,-32%,-2,-19
O=C(CCSc1ccccc1)NNC(=O)c1ccccc1F,-1%[46.1 µM],-1%,-14%,-11%,·,·
O=C(c1cc(-c2ccc(Cl)cc2)on1)N1CCN(c2ccc(F)cc2)CC1,8%[46.1 µM],-3%,-4%,?,-2,-7
O=C(OCCN1CCOCC1)c1cccc(F)c1,0%,-8%,i,?,6,36
O=C(Nc1ccccn1)c1cc2ccccc2cc1O,6%[46.1 µM],8%,?,13%[46.1 µM],31*,96*
CCC1(C2CCN(C(=O)c3ccc(C)cc3C)CC2)NC(=O)N(CCc2scnc2C)C1=O (centres undefined),·,-22%,i,·,·,·
CCCCOc1ncnc2c1[nH]c1ccc(F)cc12,?,?,?,?,34*,50*
O=C(COc1ccc(F)cc1Br)NCc1nnc2ccccn12,21%,-12%,-17%,3%,·,·
CC[C@H](C)[C@H](NC(=O)[C@H](CO)NC(=O)[C@H](C)NC(=O)[C@H](C)NC(=O)[C@H](CCC(N)=O)NC(=O)[C@H](CCCCN)NC(=O)[C@H](CCCN=C(N)N)NC(=O)[C@@H](N)CS)C(=O)N[C@@H](CCCCN)C(=O)N[C@H](C(=O)N[C@@H](C)C(=O)N[C@H](C(=O)N[C@@H](CO)C(=O)O)C(C)C)C(C)C,·,·,·,·,-5,13
CC(Cc1ccsc1)NC(=O)CCc1nnc(COc2ccccc2)o1 (centres undefined),9%[46.1 µM],?,?,?,19*,18
COc1ccc(NC(=O)c2ccc3c(c2)C(=O)N(CC2CCCO2)C3=O)cc1 (centres undefined),7%[46.1 µM],-10%,-6%,-15%[46.1 µM],-2,21
